This is an account of results in PubChem BioAssay (NCI).

Test [1] in a line: NCI Yeast Anticancer Drug Screen. Data for the rad50 strain (AID 155).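 Note: 0% = growth of vehicle-only cultures of the same strain.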 As to conditions: S. cerevisiae rad50 strain growth inhibition; at 50.0 µM; stronger effect = higher value. The method, boiled down: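 Growth of the mutant yeast was measured after compound exposure and referenced to vehicle-treated cultures.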
A short description of test [2]: NCI Yeast Anticancer Drug Screen. Data for the mec2-1 strain (AID 157). As to conditions: S. cerevisiae mec2-1 strain, at 50.0 µM, stronger effect = higher value. Put shortly: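 Cells of the genetically defined mec2-1 yeast strain are incubated with test compound. Inhibition of growth is calculated against vehicle-treated controls.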
Test [3] can be described thus: NCI Yeast Anticancer Drug Screen. Data for the sgs1 mgt1 strain (AID 161).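 Note: 0% = growth of cultures given vehicle only.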 As to conditions: S. cerevisiae sgs1 mgt1 strain, at 50.0 µM, stronger effect = higher value. Put shortly:
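Mutant yeast exposed to compound; growth scored against vehicle-only wells.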

Test [4] can be described thus: NCI Yeast Anticancer Drug Screen. Data for the cln2 rad14 strain (AID 165).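 Note: 0% = growth equal to vehicle treated cultures.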 The settings on record: S. cerevisiae cln2 rad14 strain, at 50.0 µM, stronger effect = higher value. Put shortly: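 The screen exposed genetically defined yeast (cln2 rad14) to test compounds and scored growth inhibition relative to vehicle-treated controls.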
Test [5] can be described thus: NCI Yeast Anticancer Drug Screen. Data for the bub3 strain (AID 167). The settings on record: S. cerevisiae bub3 mutant strain, at 50.0 µM, stronger effect = higher value. Put shortly: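 Whole-cell yeast assay. The mutant strain was incubated with compounds, and growth inhibition was determined by comparison with vehicle-treated cells.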
A short description of test [6]: NCI Yeast Anticancer Drug Screen. Data for the mlh1 rad18 strain (AID 175). As to conditions: S. cerevisiae mlh1 rad18 strain growth inhibition; at 50.0 µM; stronger effect = higher value. Put shortly:
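Compound-treated yeast growth, normalised to vehicle controls. Strain bears defined DNA repair mutations.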

Each structure is given as a SMILES string. About 79,000 compounds went through this panel and 15% of them were active in at least one assay; those are over-represented in the sample as a whole. A number with no mark means an inactive call. The source made the active and inactive calls. Cut-off read from the data, not from the text of the source: active = growth inhibition above about 70%; inactive = the rest.

As for `CC(O)C1C(C(=O)O)C2C(C)OC(=O)C12` (stereo not given), the growth inhibition in test [1] is -0.6%; in test [2], -3.4%; in test [3], -0.8%; in test [4], 52.5%; in test [5], 2.45%; in test [6], 15.5%.
For the molecule `Nc1cccc2c(S(=O)(=O)O)cccc12`, the growth inhibition in test [1] was -2.9%; in test [2], -3.15%; in test [3] it was -11.9%; in test [4], -66.7%; in test [5], 0.3%; in test [6] it was 0.75%.
For the molecule `CCOC(=O)c1cnc(-n2[nH]c(C)c(CCO)c2=O)[nH]c1=O`, the growth inhibition in test [1] is -11.2%; in test [2], -46.9%; in test [3], -33.1%; in test [4], -6.15%; in test [5] it was -8.9%; in test [6], -37%.
With `COc1cc(OC)c(C2c3cc4c(cc3OC(N3CCCC3)C2C)OCO4)c(OC)c1` (stereo not given), the growth inhibition was 17.1% in test [1]; -11.8% in test [2]; 2.45% in test [3]; 18% in test [4]; -5.1% in test [5]; -1.4% in test [6].
Turning to `O=C(C(=O)c1cccc(Cl)c1)c1ccccc1`, the growth inhibition in test [1] was 21.4%; in test [2], 24.6%; in test [3] it was 5%; in test [4], 2.85%; in test [5], -15.2%; in test [6] it was -5.45%.
For `OCCNCN(CNCCO)c1nc(N(CNCCO)CNCCO)nc(N(CNCCO)CNCCO)n1`, the growth inhibition in test [1] was 55.6%; in test [2], 19.7%; in test [3], 32.6%; in test [4] it was -49.5%; in test [5], 2.8%; in test [6] it was 12.4%.
On to `O=C1c2ccc([N+](=O)[O-])cc2C(=O)N1CCBr`, for which the growth inhibition is 27.4% in test [1]; -13.2% in test [2]; 16.6% in test [3]; -10.2% in test [4]; 31.7% in test [5]; 13.1% in test [6].
Consider `COc1cc(CNCCO)cc(OC)c1`, for which the growth inhibition was 22.2% in test [1]; 8.8% in test [2]; -1.35% in test [3]; -15.1% in test [4]; 19.6% in test [5]; 13% in test [6].
`COc1cccc(CCN(CCOC(N)=O)CCOC(N)=O)c1OC`: the growth inhibition in test [1] is -10.1%; in test [2] it was -5.25%; in test [3], 2.9%; in test [4], -7.35%; in test [5] it was -4.85%; in test [6], -2.65%.
With `COC1OC(COS(=O)(=O)c2ccc(C)cc2)C2OC(C)(C)OC2C1OS(=O)(=O)c1ccc(C)cc1` (stereo not given), the growth inhibition in test [1] was 54.9%; in test [2] it was 16.8%; in test [3], -4.4%; in test [4], 84.2% (active); in test [5], 3.85%; in test [6] it was 7.1%.
Consider `Cc1ccc(-c2cc(-c3ccccc3)c(C#N)c(=O)[nH]2)cc1`, for which the growth inhibition in test [1] was 16.1%; in test [2] it was 9.4%; in test [3], 12.6%; in test [4], 8.55%; in test [5], 3.8%; in test [6], 25.6%.
Take `COC(=O)C(=O)C(C(=O)C=C(C)C)C(=O)C(=O)Nc1cccc(C(C)=O)c1` (stereo not given): the growth inhibition in test [1] was -18.4%; in test [2], -8.25%; in test [3], -14.7%; in test [4] it was 16.4%; in test [5] it was -13.2%; in test [6], -26.2%.
For the molecule `COc1ccc(C(Cl)=C(c2ccc(OCCN(C)C)cc2)c2ccc(OCCN(C)C)cc2)cc1`, the growth inhibition in test [1] was 29.7%; in test [2] it was 15.6%; in test [3] it was 40.1%; in test [4], 28.8%; in test [5] it was 28.4%; in test [6], 20.1%.
In the case of `O=[N+]([O-])c1cc(C2ON=C(c3ccccc3)N2C23CC4CC(CC(C4)C2)C3)ccc1Cl` (stereo not given), the growth inhibition in test [1] is -9.1%; in test [2], 10.2%; in test [3] it was 2.7%; in test [4], 16%; in test [5], -0.85%; in test [6], -8.2%.
In the case of `CCOC(=O)NC(=S)Nc1ccn(C)c1`, the growth inhibition in test [1] is 10.4%; in test [2], 36.8%; in test [3] it was 4.6%; in test [4], 39.9%; in test [5] it was 1.65%; in test [6] it was 46.6%.
Regarding `CC(=O)OC1CC(c2ccccc2)=NO1` (stereo not given), the growth inhibition is -12.8% in test [1]; -21.5% in test [2]; -8.6% in test [3]; -21.9% in test [4]; -10.8% in test [5]; -12.4% in test [6].
For the molecule `OC1C2CCC(C2)C1CN1CCOCC1` (stereo not given), the growth inhibition in test [1] was -6%; in test [2], -3.35%; in test [3] it was -8.1%; in test [4], 1.85%; in test [5] it was 4.95%; in test [6], 1.7%.
In the case of `O=C1CC(CC(=O)c2ccc(Br)cc2)C(=O)/C1=C(/O)c1ccc(Br)cc1` (stereo not given), the growth inhibition in test [1] is 21.7%; in test [2] it was 14.2%; in test [3], 36.8%; in test [4], 38%; in test [5], 22.9%; in test [6] it was 48.8%.
For the molecule `CN(C)CCCNc1ccc2nnn3c4ccc(O)cc4c(=O)c1c23`, the growth inhibition was -4.2% in test [1]; 1.25% in test [2]; 0.9% in test [3]; 0.15% in test [4]; 2.65% in test [5]; 19% in test [6].
With `COc1c(O)ccc(C(=O)O)c1N`, the growth inhibition was 13% in test [1]; 6.55% in test [2]; 14.1% in test [3]; 10.1% in test [4]; 8.95% in test [5]; -17.4% in test [6].
